# Measurements from publication PMC4336329 (PLoS ONE, 2015).
# Among all 310,000 compounds or so, about 14,000 (4.5%) showed an effect of 50% or more. Effects have a minus sign here. The sample holds strong results, similar compounds and a random draw of the others, so the mix is not that of the screen.
# Target: human ether-à-go-go-related gene (hERG) potassium channel (human, UniProt Q12809)
# Assay: primary screen, population patch clamp on CHO cells stably expressing hERG; higher = less effect of the substance
# 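Further: peak tail current of the secondary pulse compared with the same well before compound.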
# Chain of human ether-à-go-go-related gene (hERG) potassium channel (Q12809 whole entry, looked up): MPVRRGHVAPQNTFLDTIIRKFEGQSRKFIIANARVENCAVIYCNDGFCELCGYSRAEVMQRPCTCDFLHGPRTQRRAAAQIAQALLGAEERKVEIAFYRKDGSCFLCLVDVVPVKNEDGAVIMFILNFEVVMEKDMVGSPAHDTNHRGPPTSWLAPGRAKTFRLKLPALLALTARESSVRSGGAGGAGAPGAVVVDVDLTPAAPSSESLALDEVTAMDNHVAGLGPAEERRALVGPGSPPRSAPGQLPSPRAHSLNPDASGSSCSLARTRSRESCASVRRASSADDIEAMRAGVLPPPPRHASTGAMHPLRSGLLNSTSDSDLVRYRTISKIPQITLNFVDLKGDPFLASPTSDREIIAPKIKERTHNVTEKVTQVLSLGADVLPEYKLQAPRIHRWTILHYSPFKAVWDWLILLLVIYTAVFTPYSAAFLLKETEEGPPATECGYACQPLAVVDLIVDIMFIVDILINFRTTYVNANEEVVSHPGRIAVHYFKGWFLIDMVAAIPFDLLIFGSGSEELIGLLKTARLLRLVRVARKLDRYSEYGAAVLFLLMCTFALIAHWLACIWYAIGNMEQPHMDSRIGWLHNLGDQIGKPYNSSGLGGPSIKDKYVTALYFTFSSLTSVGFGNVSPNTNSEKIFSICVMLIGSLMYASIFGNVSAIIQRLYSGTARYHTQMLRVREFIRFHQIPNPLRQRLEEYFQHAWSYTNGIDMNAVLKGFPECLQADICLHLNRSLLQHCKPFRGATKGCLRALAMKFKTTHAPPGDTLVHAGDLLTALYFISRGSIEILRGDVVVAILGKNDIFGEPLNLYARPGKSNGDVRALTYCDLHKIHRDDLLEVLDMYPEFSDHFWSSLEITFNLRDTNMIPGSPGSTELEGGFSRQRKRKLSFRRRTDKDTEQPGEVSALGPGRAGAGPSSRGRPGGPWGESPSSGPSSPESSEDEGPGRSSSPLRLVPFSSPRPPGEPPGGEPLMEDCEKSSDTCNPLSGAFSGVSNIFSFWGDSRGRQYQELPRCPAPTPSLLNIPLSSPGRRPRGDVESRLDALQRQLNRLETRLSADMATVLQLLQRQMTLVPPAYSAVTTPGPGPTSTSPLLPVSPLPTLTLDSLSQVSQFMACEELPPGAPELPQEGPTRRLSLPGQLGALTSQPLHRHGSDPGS
row,Structure (SMILES),"hERG current change (%, negative = inhibition) at 10uM [%]"
1,Cc1ccc(C2c3[nH]c4ccccc4c3C[C@H]3C(=O)N(c4ccccc4C(=O)NCCN4CCOCC4)C(=O)N23)cc1 (stereo partly shown),-24.9
2,COc1cccc(N2CCN(C3CC(=O)N(c4cccc(Cl)c4)C3=O)CC2)c1 (stereo not shown),-14.4
3,Cc1cc(C)n(-c2nc(NCCCO)c3c4c(sc3n2)CCCC4)n1,-17.9
4,O=[N+]([O-])c1ccccc1-c1cc(-c2ccccc2)cc(-c2ccccc2)[n+]1Cc1ccccc1Cl.[O-][Cl+3]([O-])([O-])[O-],-78.7
5,CCCn1nc2cc(C(=O)NC3CCCc4ccccc43)ccc2c1OCC (stereo not shown),-8.93
6,COC(=O)c1sc2nc(CN3CCOCC3)nc(N3CCOCC3)c2c1C,1.53
7,Cc1cccc(OCCOC(=O)C2CCN(S(=O)(=O)c3cccs3)CC2)c1,6.58
8,CN1CCN(c2nc3c(c(=O)n(C)c(=O)n3C)n2Cc2ccccc2F)CC1,-4.91
9,Cn1cnnc1SCC(=O)Nc1cc(S(=O)(=O)N2CCCCCC2)ccc1Cl,-17.8
10,CCNc1nc(=S)nc(NC(C)C)[nH]1,29.6
11,CC1(C)CC(CC(=O)Nc2ccc([N+](=O)[O-])cc2)C(=O)O1 (stereo not shown),-22.5
12,Cc1cc(N2C(=O)CC(N3CCN(c4ccc(C(=O)c5cccs5)cc4)CC3)C2=O)no1 (stereo not shown),-37.3
13,CC(NC(=O)c1cc(S(=O)(=O)N2CCOCC2)ccc1F)c1ccc(-n2ccnc2)cc1 (stereo not shown),-72.2
14,COc1ccc(NC(=O)[C@@H]2CCCN2C(=O)c2cccs2)cc1S(=O)(=O)N1CCCCC1,-6.06
15,O=C(NCCCN1CCCC1=O)C1CCN(S(=O)(=O)c2c(Cl)cccc2Cl)CC1,-0.379
16,COc1ccc(N=C2SC(CC(=O)Nc3ccccc3)C(=O)N2CCc2ccccn2)cc1 (stereo not shown),-32.6
17,COc1ccc(CCn2nnnc2C(c2ccc(Cl)cc2)N2CCN(C)CC2)cc1OC.Cl (stereo not shown),-11.6
18,COc1ccc(/C(N)=C/C(=O)C(C)(C)C)cc1,-5.64
19,O=c1[nH]c(SCc2ccccc2)nc2ccsc12,5.3
20,FC(F)(F)c1ccc(N2CCOCC2)c(Nc2nc3ccccc3n3cnnc23)c1,7.53
21,Cc1n[nH]c(=O)c2c(NC(=O)CSc3nc4ccccc4c(=O)n3C(C)C)oc(C)c12,-27
22,CC(C)[C@H](NC(=O)C1CCN(S(=O)(=O)c2ccccc2)CC1)C(=O)NCc1ccccc1,10.2

row,Structure (SMILES),"hERG current change (%, negative = inhibition) at 10uM [%]"
1,CCOC(=O)c1cnc2c(cnn2C)c1NCc1ccc(OC)cc1,16
2,Cc1cnccc1CN(C)C(=O)CC1C(=O)NCCN1CC1CCCCC1 (stereo not shown),-4.59
3,CC(=O)Nc1ccc(C(=O)NCCN2CCOCC2)cc1,15.8
4,CC(c1nccs1)N(C)C(=O)c1ccc(OC2CCN(CCc3ccccc3)CC2)cc1 (stereo not shown),-51.4
5,CCc1ccc(-c2cc(C)no2)cc1S(=O)(=O)N1CCN(C(=O)c2ccco2)CC1,-59.6
6,CCOC(=O)C1CCCN(Cc2ccccc2C)C1 (stereo not shown),-15.1
7,O=C1Nc2cc(C(=O)NCCCN3CCOCC3)ccc2S/C1=C/c1ccccc1F,-29.8
8,Cn1c2ccccc2c2cc(C(=O)NNS(=O)(=O)c3ccc(F)cc3)sc21,-5.97
9,CN(C)c1ccc(CNCCC(Cc2ccccc2)c2ccco2)cc1 (stereo not shown),-52.3
10,O=c1cc(CCl)[nH]c2nc3ccccc3n12,-6.02
11,CCOC(=O)C1CCCN(c2c(N3CCN(c4ccccn4)CC3)c(=O)c2=O)C1 (stereo not shown),-55.5
12,OCCC1CN(Cc2nc3ccccc3s2)CCN1CCc1ccccc1 (stereo not shown),-77.7
13,O=C(CSCc1ccco1)Nc1cc(C(F)(F)F)ccc1N1CCOCC1,-49
14,Cc1noc(/C=C/N(C)C)c1S(=O)(=O)N1CCCC(C(=O)NC2CCCCC2C)C1 (stereo not shown),-25.5
15,CCCCCC(=O)Nc1ccc2oc(-c3cccnc3)nc2c1,-6.74
16,COc1ccc(C(=O)/C=C/N(C)C)cc1OC,7.92
17,Cc1ccc(NC(=O)CCN2CCC(C)CC2)cc1.Cl,18.6
18,Cc1ccc(S(=O)(=O)c2cc3c(=O)n4ccccc4nc3n(CCc3ccccc3)c2=N)cc1,5.39
19,O=C(c1ccc2ccccc2c1)N1CCN(c2ccc(C(F)(F)F)cn2)CC1,-2
20,CSc1ncc(C(=O)Nc2cccc(C)c2C)c(C)n1,9.56
21,CCOC(=O)C1(CCOC)CCN(Cc2ccccc2-c2ccco2)CC1,-22.4
22,CCCNC(=O)N1[C@H]2CC[C@@H]1C(C(=O)OC)=C(c1ccc(OC(F)(F)F)cc1)C2,-27.4

row,Structure (SMILES),"hERG current change (%, negative = inhibition) at 10uM [%]"
1,CC1=NN(C(=O)c2ccc(Cn3cc([N+](=O)[O-])cn3)cc2)C(O)(C(F)(F)F)C1 (stereo not shown),-21.1
2,O=C(NCCc1ccccc1)C(NS(=O)(=O)c1cccc2nsnc12)c1ccccc1 (stereo not shown),-25.4
3,Cc1ccc(C)c(N2CCN(C(=O)C3CCCN(S(=O)(=O)c4c(C)noc4C)C3)CC2)c1 (stereo not shown),-11.1
4,Cc1ccccc1CSc1ccc2nnc(-c3ccccn3)n2n1,-81.6
5,NC(=O)c1ccc(-c2noc(-c3cccc(Cl)c3)n2)cc1,19.4
6,CCCCc1c(C)nc2ccccc2c1SCCC#N,-50.6
7,O=C(c1ccccc1)N1CCN(C(=O)c2cc3nc(-c4ccccc4)cc(C(F)(F)F)n3n2)CC1,-51.1
8,O=C(Nc1cc(Oc2ccccc2)cc([N+](=O)[O-])c1)C12CC3CC(C1)CC(n1cnc(Cl)n1)(C3)C2,13.9
9,CN(C)CCNc1c2c(nc3ccccc13)CCC2,-0.291
10,O=C1CC(c2ccccc2)CC(O)=C1C=NCCN1CCOCC1 (stereo not shown),-0.797
11,Fc1ccc(NCc2ccccc2F)cc1Cl,-139
12,O=C(Nc1ccc(Cl)cc1)C1CCCN(C2=NS(=O)(=O)c3ccccc32)C1 (stereo not shown),-60
13,COc1ccc(N(CC(O)Cn2c(C)nc3ccccc32)S(=O)(=O)c2ccc(C)cc2)cc1 (stereo not shown),-11.5
14,CC(C)Oc1cccc(-c2cc(C(=O)NN3CCOCC3)c3ccccc3n2)c1,-60.8
15,O=C1OC(c2ccc3c(c2)OCO3)N(C(=O)c2ccc(Cl)c(Cl)c2)c2ccccc21 (stereo not shown),15.1
16,Fc1ccc(-n2c(Cc3ccccc3)nnc2SCc2nc(-c3ccc(Cl)cc3)no2)cc1,-1.6
17,O=C(c1cnn2ccccc12)N(Cc1ccco1)C1CCCC1,4.7
18,O=C(Nc1cccc(NC(=O)c2ccccc2Cl)c1)c1ccc([N+](=O)[O-])o1,-16.4
19,S=C(Nc1ccc(Oc2ccccc2)cc1)N(CCCN1CCOCC1)Cc1ccccn1,-70
20,O=C(CN(c1cccc(Cl)c1)S(=O)(=O)c1ccc(Cl)cc1)NCc1ccccn1,-53.1
21,O=[N+]([O-])c1ccccc1/C=C/CN1CCCCC1CO (stereo not shown),5.49
22,Cc1c(Cl)c([N+](=O)[O-])nn1Cc1ccc(C(=O)N/N=C\c2cccc(Br)c2)o1,-38.7

row,Structure (SMILES),"hERG current change (%, negative = inhibition) at 10uM [%]"
1,COc1ccc(NC(=O)c2ccc(S(=O)(=O)N3CCOCC3)o2)cc1,0.458
2,COc1ccc(/C=C2\SC(=O)N(CCNC(=O)Cc3coc4cc(C)ccc34)C2=O)cc1OC,4.76
3,CN(C)CCNC(=O)C1CC(=O)N(c2ccc(F)c(Cl)c2)C1 (stereo not shown),-11.2
4,O=C(COC(=O)C1CCN(c2ccc(C(F)(F)F)cn2)CC1)c1ccc(F)cc1,-0.831
5,CC(C)OCCCN(C)C1CCN(S(=O)(=O)c2ccc(-c3cc(C(F)(F)F)no3)s2)CC1,-54.6
6,O=C(/C=C/c1ccc(OC2CSC2)cc1)c1ccccc1,10.1
7,CCOC(=O)N1CCN(C(=O)c2ccc(OCC)cc2)CC1,-28.3
8,CCOC(=O)C1=CN(c2cccc(F)c2)C=C(C(=O)OCC)C1c1cc(OC)c(O)c([N+](=O)[O-])c1,-3.91
9,Cc1cccc(Cc2nnc(CCC(=O)N(C)C3CCOC3)o2)c1 (stereo not shown),18.6
10,COc1cccc(NC(=O)COC(=O)c2ccccc2F)c1,13.8
11,O=C(OCC(=O)c1cccs1)C1=COCCO1,19.7
12,COC(=O)C1=C(C)N(CCc2ccc(OC)c(OC)c2)C(=O)C1,18.5
13,CN(C)CCCOC(=O)c1ccc(Cl)cc1Cl.Cl,-38.8
14,CCOC(=O)N1CCC(n2c(SCC(=O)N3CCC(C)CC3)nc3ccccc3c2=O)CC1,-47.9
15,CCN(CC(=O)NCc1ccc(F)cc1)C(=O)/C=C/c1cccs1,-40.9
16,COc1nc(Nc2ccccc2)nc(OC)n1,5.84
17,CCOc1cccc(/C=N/N2C(=O)CSC2=S)c1O,24.2
18,O=C(Nc1cccc2ccccc12)/C(=C/c1ccc([N+](=O)[O-])cc1)NC(=O)c1ccccc1,-55.6
19,CCC(=O)Oc1ccc2c(c1)OC1(OC(C)=O)OC(C)CC1=C2C (stereo not shown),-5.19
20,Cn1c(N2CCN(S(=O)(=O)c3ccc(Cl)cc3)CC2)nc2ccccc21,-34
21,CC(NC(=O)Cc1ccccc1F)c1ccc(F)cc1 (stereo not shown),6.9
22,CCOC(=O)C1CCCN(C(=O)CSc2ccc(NC(C)=O)cc2)C1 (stereo not shown),14.9
